Bim-Mcl-1: inhibitors of Bim peptide binding to Mcl-1, primary screen, biochemical, bead-based flow cytometry, multiplex; Induced myeloid leukemia cell differentiation protein Mcl-1 (Homo sapiens), Q07820; inhibition, % at 10 µM; 190,000 tested, 0.1% active; Bim peptide-Mcl-1 binding; in the data active = inhibition above about 40%;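 also: 0% = no compound tracer wells and 100% = peptide blocker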
Mcl1-Bid inh: Mcl-1/Bid binding inhibitors, primary screen, biochemical, TR-FRET, 1536-well; Induced myeloid leukemia cell differentiation protein Mcl-1 (Homo sapiens), Q07820; TR-FRET Mcl-1/Bid-Dy647 peptide binding; inhibition, % at 21.7 µM; 220,000 tested, 0.97% active; AID 1021, 2008;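 active = compounds that cut the binding signal by more than half at the single screening dose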;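 also: His-tagged Mcl-1 with europium anti-His antibody binding Bid BH3 peptide; 0% = Mcl-1 plus peptide wells and 100% = peptide-only wells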
MCL1 BIM primary: inhibitors of MCL1 binding to BIM-BH3, primary screen, biochemical, fluorescence polarization; 320,000 tested, 0.68% active; Induced myeloid leukemia cell differentiation protein Mcl-1 (Homo sapiens), Q07820; inhibition, % at 10.9 µM; GST-MCL1 / FITC-Bim-BH3 fluorescence polarization; AID 2057, 2009;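 active = inhibition above the mean inhibition of all tested compounds plus 3 SD, set per campaign, cut at about 40% in these data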;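 also: 0% = DMSO wells and 100% = unlabeled Bim-BH3 peptide control; higher means more loss of mP so more displacement of Bim peptide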
Mcl1 Noxa PPI: Mcl-1/Noxa binding inhibitors, primary screen, biochemical, TR-FRET, 1536-well; TR-FRET Mcl-1/Noxa peptide binding, 2 h; 220,000 tested, 1.5% active; AID 1022, 2008; inhibition, % at 21.7 µM; Induced myeloid leukemia cell differentiation protein Mcl-1 (Homo sapiens), Q07820;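 active = compounds that cut the protein-peptide binding signal by more than 50% relative to plate controls in a single-dose test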;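 also: His-tagged Mcl-1 with rhodamine Noxa BH3 peptide and terbium anti-His antibody; 0% = Mcl-1 plus Noxa peptide wells and 100% = peptide-only wells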
BCLXL inh confirm: Bcl-xL inhibitors blocking Bim BH3 binding, confirmation, counter-screen for MCL1 inhibitor project, biochemical, fluorescence polarization; 1,700 tested, 54% active; inhibition, % at 10.9 µM; AID 2166, 2009; GST-Bcl-xL / FITC-Bim BH3 peptide FP binding; shares compounds with MCL1 BIM primary;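 active = inhibition above a cutoff equal to the mean inhibition of all tested compounds plus 3 SD, cut at about 30% in these data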;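 also: 0% = DMSO wells and 100% = unlabeled Bim BH3 control peptide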
Target sequence (Q07817 whole entry, looked up): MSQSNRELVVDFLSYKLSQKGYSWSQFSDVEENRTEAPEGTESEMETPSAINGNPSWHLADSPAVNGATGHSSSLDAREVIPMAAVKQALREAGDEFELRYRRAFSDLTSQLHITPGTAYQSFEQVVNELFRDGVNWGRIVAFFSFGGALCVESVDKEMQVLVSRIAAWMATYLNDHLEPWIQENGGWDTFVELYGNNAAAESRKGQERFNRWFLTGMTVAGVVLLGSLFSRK
MCL1 inh confirm: inhibitors of MCL1 binding to BIM-BH3, confirmation, biochemical, fluorescence polarization, triplicate. shares compounds with MCL1 BIM primary. GST-MCL1 / FITC-Bim-BH3 fluorescence polarization. inhibition, % at 10.9 µM. 1,700 tested, 61% active. AID 2168, 2009;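 active = inhibition above the average of all tested compounds plus 3 SD, cut at about 40% in these data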;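 also: 0% = DMSO wells and 100% = unlabeled Bim-BH3 control peptide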
Numbers without * were called inactive; / = no result shown; + = active, no number. Most compounds without a hit are left out; they make up all but 2% or so of the library.

SMILES	Bim-Mcl-1	Mcl1-Bid inh	MCL1 BIM primary	Mcl1 Noxa PPI	BCLXL inh confirm	MCL1 inh confirm
O=C1CC(C(=O)N2CCN(c3ccccn3)CC2)CN1Cc1ccccc1Cl (stereo unspecified)	/	/	-1	/	/	/
N#Cc1c(N)sc(=S)c2c1CCCCC2	-4	25	113*	71*	62*	76*
O=C1/C(=C/c2ccccc2Cl)SC(=S)N1CCCC(=O)N(CCO)c1ccccc1	/	/	16	/	/	/
O=Cc1c(Cl)nc2ccccn2c1=O	/	28	59*	-21	10	11
COc1ccc(-n2c(-c3ccc(Br)cc3)c[n+]3c2SC(C)C3)cc1 (stereo unspecified)	-23	-6	3	8	/	/
Cc1nn(-c2ccccc2)nc1C(=O)Nc1nnc(C(F)(F)F)s1	/	7	5	2	/	/
COc1ccc(N(CC(=O)Nc2c(C)n(C)n(-c3ccccc3)c2=O)S(=O)(=O)c2ccc(C)cc2)cc1OC	/	/	-5	/	/	/
CC(=O)c1ccc2noc(-c3ccc(F)cc3)c2c1	0	-37	98*	-1	82*	103*
N#Cc1c(Cc2cccc3ccccc23)nn(CCO)c1N	/	/	2	/	/	/
O=C1NC(=S)SC1=C1CCCC1	-3	-5	44*	31	26	60*
CCCCNc1nc2c(S(=O)(=O)c3ccccc3)nnn2c2ccccc12	0	-160	-3	-487	/	/
CCN1CC=C2C(C#N)=C(N)C(C#N)(C#N)[C@H](c3cccc(OC)c3OC)[C@H]2C1	2	/	151*	/	52*	65*
CC1(C)CC(NS(=O)(=O)c2ccc(S(N)(=O)=O)cc2)CC(C)(C)N1	/	/	118*	/	11	4
Cc1nc(Cl)c2c(n1)NC1=C(O2)C(=O)CCC1	-5	-66	198*	2	146*	175*
CCC(C(=O)OC)n1cnc2c(nnn2-c2ccc(F)cc2)c1=O (stereo unspecified)	/	/	-1	/	/	/
O=C(O)c1ccccc1N=Nc1ccc(O)cc1	/	/	64*	/	52*	60*
Cn1c(=O)c(C(=O)COC(=O)c2cc(C3CC3)nc3ccccc23)c(N)n(Cc2ccccc2)c1=O	-1	-8	-29	3	/	/
Cc1ccc(Cl)cc1N1CCN(C(=O)CCS(=O)(=O)c2ccc3c(c2)NC(=O)CO3)CC1	/	/	2	/	/	/
CCOc1ccccc1C(=O)NCC(=O)NNC(=O)c1cccc(S(=O)(=O)Nc2ccc(OC)cc2)c1	/	/	-6	/	/	/
CN(C)c1ccc(C(CNC(=O)c2ccc(-c3ccccc3)cc2)N2CCOCC2)cc1 (stereo unspecified)	/	/	89*	/	6	-2
COc1ccccc1OCC(=O)N/N=C/C=C/c1ccc([N+](=O)[O-])o1	-1	-50	41*	27	6	18
Cc1ccc(N=Cc2cccc(O)c2O)c(C)c1	1	-109	60*	43	20	20
O=C(NC(=S)Nc1cccc(S(=O)(=O)NC2=NCCC2)c1)c1cc(-c2ccco2)nc2ccccc12	/	-47	54*	65*	39*	42*
CCOc1ccc(N=C2NC(=O)CS2)cc1	/	/	-4	/	/	/
O=C(NC(=S)Nc1ccc(NC(=O)c2ccccc2)cc1)c1ccc(F)cc1	/	/	9	/	/	/
SMILES	Bim-Mcl-1	Mcl1-Bid inh	MCL1 BIM primary	Mcl1 Noxa PPI	BCLXL inh confirm	MCL1 inh confirm
CCN1/C(=C/C=C/c2sc3ccccc3[n+]2CC)Sc2ccccc21	/	/	+	/	+	+
CCC(C)(C)n1nnnc1C(c1ccccc1)N1CCc2ccccc2C1 (stereo unspecified)	-5	4	3	1	/	/
Cc1ccc(N(C(=O)CNC(=O)c2ccco2)C(C(=O)NC2CCCCC2)c2ccncc2)cc1F (stereo unspecified)	/	/	4	/	/	/
CCN(CC)S(=O)(=O)c1ccc(OC)c(NC(=O)Cc2cccs2)c1	-1	-60	40*	56*	22	51*
NNc1nc(-c2ccccc2)nc(-c2ccccc2)c1Br	/	/	-4	/	/	/
Cc1cc(C)n(C)c(=O)c1C#N	-3	-12	1	-10	/	/
